# Results published in the supplement of paper PMC8728848.
# This excerpt belongs to a sample that is enriched for the strongest signals.
# Legend:
# Assay in all cases: glycan array binding signal (z-score within array); higher = stronger binding
# Settings in all cases: glycan notation: IUPAC condensed, linker removed
# [1] = target: Neu5Gc(a2-3)Gal(b1-4)[Fuc(a1-3)]GlcNAc
# Method in brief: (§1)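 Negative Z-scores can be read as non-binding. The Z-score is calculated within each array and then averaged across arrays of one protein sequence at different concentrations or buffers and across linkers. Arrays, 3228 in all, were curated from the Consortium for Functional Glycomics database and kept only where the protein sequence was available.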
# [2] = target: Fuc(a1-2)Gal(b1-3)[Fuc(a1-4)]GlcNAc(b1-3)[Fuc(a1-3)[Gal(b1-4)]GlcNAc(b1-6)]Gal(b1-4)Glc
# Method in brief: as §1
# [3] = target: Fuc(a1-2)[Gal(a1-3)]Gal(b1-3)GalNAc(b1-3)Gal(a1-4)Gal(b1-4)Glc
# Method in brief: as §1
# [4] = target: Fuc(a1-2)[Gal(a1-3)]Gal(b1-4)GlcNAc(b1-3)GalNAc
# Method in brief: as §1
# [5] = target: Fuc(a1-2)[GalNAc(a1-3)]Gal(b1-3)GlcNAc(b1-3)GalNAc
# Method in brief: as §1
# [6] = target: Fuc(a1-3)[Gal(b1-4)]GlcNAc
# Method in brief: as §1
# [7] = target: Fuc(a1-3)[Gal3S(b1-4)]Glc
# Method in brief: as §1
# [8] = target: Gal(a1-3)GalNAc
# Method in brief: as §1
# [9] = target: Gal(a1-4)GlcNAc
# Method in brief: as §1
# [10] = target: Gal(b1-3)GlcNAc(b1-3)GalNAc
# Method in brief: as §1
# [11] = target: Gal(b1-3)GlcNAc(b1-6)[Gal(b1-3)]GalNAc
# Method in brief: as §1
# [12] = target: Gal(b1-3)[Fuc(a1-4)]GlcNAc(b1-2)Man
# Method in brief: as §1
# [13] = target: Gal(b1-3)[Fuc(a1-4)]GlcNAc(b1-6)GalNAc
# Method in brief: as §1
# [14] = target: Gal(b1-4)GlcNAc(a1-6)Gal(b1-4)GlcNAc
# Method in brief: as §1
# [15] = target: Gal(b1-4)GlcNAc(b1-2)Man(a1-3)[Gal(b1-4)GlcNAc(b1-2)Man(a1-6)]Man(b1-4)GlcNAc(b1-4)GlcNAc
# Method in brief: as §1
# [16] = target: Gal(b1-4)GlcNAc(b1-2)[Gal(b1-4)GlcNAc(b1-4)]Man(a1-3)[GlcNAc(b1-4)][Gal(b1-4)GlcNAc(b1-2)[Gal(b1-4)GlcNAc(b1-6)]Man(a1-6)]Man(b1-4)GlcNAc(b1-4)GlcNAc
# Method in brief: as §1
# [17] = target: Gal(b1-4)GlcNAc(b1-6)[Gal(b1-3)]GalNAc
# Method in brief: as §1
# [18] = target: Gal3S(b1-4)[Fuc(a1-3)]GlcNAc
# Method in brief: as §1
# [19] = target: Gal4S(b1-4)GlcNAc
# Method in brief: as §1
# [20] = target: Gal6S(b1-3)GlcNAc6S
# Method in brief: as §1
# [21] = target: GlcNAc(a1-4)Gal(b1-4)GalNAc
# Method in brief: as §1
# [22] = target: GlcNAc(b1-3)Gal(b1-4)GlcNAc(b1-3)Gal(b1-4)GlcNAc(b1-3)Gal(b1-4)GlcNAc(b1-2)Man(a1-3)[GlcNAc(b1-3)Gal(b1-4)GlcNAc(b1-3)Gal(b1-4)GlcNAc(b1-3)Gal(b1-4)GlcNAc(b1-2)Man(a1-6)]Man(b1-4)GlcNAc(b1-4)GlcNAc
# Method in brief: as §1
# [23] = target: GlcNAc(b1-3)Gal(b1-4)GlcNAc(b1-3)Gal(b1-4)GlcNAc(b1-3)Gal(b1-4)GlcNAc(b1-3)Gal(b1-4)GlcNAc(b1-2)[GlcNAc(b1-3)Gal(b1-4)GlcNAc(b1-3)Gal(b1-4)GlcNAc(b1-3)Gal(b1-4)GlcNAc(b1-3)Gal(b1-4)GlcNAc(b1-6)]Man(a1-6)[GlcNAc(b1-3)Gal(b1-4)GlcNAc(b1-3)Gal(b1-4)GlcNAc(b1-3)Gal(b1-4)GlcNAc(b1-3)Gal(b1-4)GlcNAc(b1-2)Man(a1-3)]Man(b1-4)GlcNAc(b1-4)[Fuc(a1-6)]GlcNAc
# Method in brief: as §1
# [24] = target: Man(a1-2)Man(a1-2)Man(a1-3)Man
# Method in brief: as §1
# [25] = target: Man(a1-2)Man(a1-2)Man(a1-6)[Man(a1-3)]Man
# Method in brief: as §1
# [26] = target: Man(a1-2)Man(a1-3)Man
# Method in brief: as §1
# [27] = target: Man(a1-2)Man(a1-3)[Man(a1-2)Man(a1-6)]Man(a1-6)[Man(a1-2)Man(a1-2)Man(a1-3)]Man
# Method in brief: as §1
# [28] = target: Man(a1-2)Man(a1-3)[Man(a1-2)Man(a1-6)]Man(a1-6)[Man(a1-2)Man(a1-2)Man(a1-3)]Man(b1-4)GlcNAc(b1-4)GlcNAc
# Method in brief: as §1
# [29] = target: Man(a1-2)Man(a1-3)[Man(a1-6)]Man(a1-6)[Man(a1-2)Man(a1-3)]Man(b1-4)GlcNAc(b1-4)GlcNAc
# Method in brief: as §1
# [30] = target: Man(a1-2)Man(a1-6)[Man(a1-3)]Man(a1-6)[Man(a1-2)Man(a1-2)Man(a1-3)]Man
# Method in brief: as §1
# [31] = target: Man(a1-2)Man(a1-6)[Man(a1-3)]Man(a1-6)[Man(a1-2)Man(a1-2)Man(a1-3)]Man(b1-4)GlcNAc(b1-4)GlcNAc
# Method in brief: as §1
# [32] = target: Man(a1-3)[Man(a1-6)]Man(a1-6)[Man(a1-2)Man(a1-3)]Man(b1-4)GlcNAc(b1-4)GlcNAc
# Method in brief: as §1
# [33] = target: Man(a1-3)[Man(a1-6)]Man(a1-6)[Man(a1-3)]Man(b1-4)GlcNAc(b1-4)GlcNAc
# Method in brief: as §1
# [34] = target: Man(a1-3)[Man(a1-6)]Man(b1-4)GlcNAc(b1-4)GlcNAc
# Method in brief: as §1
# [35] = target: Man(a1-6)Man
# Method in brief: as §1
# [36] = target: Neu5Ac(a2-3)Gal(b1-4)GlcNAc(b1-2)Man(a1-3)[GlcNAc(b1-4)][Neu5Ac(a2-3)Gal(b1-4)GlcNAc(b1-2)Man(a1-6)]Man(b1-4)GlcNAc(b1-4)GlcNAc
# Method in brief: as §1
# [37] = target: Neu5Ac(a2-3)Gal(b1-4)GlcNAc(b1-3)Gal(b1-4)[Fuc(a1-3)]GlcNAc
# Method in brief: as §1
# [38] = target: Neu5Ac(a2-3)Gal(b1-4)GlcNAc(b1-6)[Neu5Ac(a2-3)Gal(b1-3)]GalNAc
# Method in brief: as §1
# [39] = target: Neu5Ac(a2-3)[GalNAc(b1-4)]Gal(b1-4)Glc
# Method in brief: as §1
# [40] = target: Neu5Ac(a2-6)Gal(b1-4)GlcNAc(b1-2)Man(a1-3)[Gal(b1-4)GlcNAc(b1-2)Man(a1-6)]Man(b1-4)GlcNAc(b1-4)GlcNAc
# Method in brief: as §1
# [41] = target: Neu5Ac(a2-6)Gal(b1-4)GlcNAc(b1-2)Man(a1-3)[GlcNAc(b1-2)Man(a1-6)]Man(b1-4)GlcNAc(b1-4)GlcNAc
# Method in brief: as §1
# [42] = target: Neu5Ac(a2-6)Gal(b1-4)GlcNAc(b1-3)Gal(b1-3)GlcNAc
# Method in brief: as §1
# [43] = target: Neu5Ac(a2-6)GalNAc
# Method in brief: as §1
# [44] = target: Neu5Ac(a2-6)GlcNAc(b1-4)GlcNAc(b1-4)GlcNAc
# Method in brief: as §1
binder,measurement,setting,value
"ZG-16 (Homo sapiens), O60844 (protein) IQARSSSYSGEYGSGGGKRFSHSGNQLDGPITALRVRVNTYYIVGLQVRYGKVWSDYVGGRNGDLEEIFLHPGESVIQVSGKYKWYLKKLVFVTDKGRYLSFGKDSGTSFNAVPLHPNTVLRFISGRSGSLIDAIGLHWDVYPTSCSRCSRGSDDDDKAEPRGPTIKPCPPCKCPAPNLLGGPSVFIFPPKIKDVLMISLSPIVTCVVVDVSEDDPDVQISWFVNNVEVHTAQTQTHREDYNSTLRVVSALPIQHQDWMSGKEFKCKVNNKDLPAPIERTISKPKGSVRAPQVYVLPPPEEEMTKKQVTLTCMVTDFMPEDIYVEWTNNGKTELNYKNTEPVLDSDGSYFMYSKLRVEKKNWVERNSYSCSVVHEGLHNHHTTKSFSRTPGKRTYHHHHHHARKLTR",glycan array binding signal (z-score),[1],-0.11
Banana lectin (Musa acuminata) (protein) MNGAIKVGAWGGNGGSAFDMGPAYRIISVKIFSGDVVDAVDVTFTYYGKTETRHFGGSGGTPHEIVLQEGEYLVGMKGEFGNYHGVVVVGKLGFSTNKKSYGPFGNTGGTPFSLPIAAGKISGFFGRGGDFIDAIGVYLEP,glycan array binding signal (z-score),[2],-0.195
same,glycan array binding signal (z-score),[3],-0.195
same,glycan array binding signal (z-score),[4],-0.195
same,glycan array binding signal (z-score),[5],-0.188
same,glycan array binding signal (z-score),[6],-0.193
same,glycan array binding signal (z-score),[7],-0.192
same,glycan array binding signal (z-score),[8],-0.194
same,glycan array binding signal (z-score),[9],-0.194
same,glycan array binding signal (z-score),[10],-0.195
same,glycan array binding signal (z-score),[11],-0.173
same,glycan array binding signal (z-score),[12],-0.19
same,glycan array binding signal (z-score),[13],-0.19
same,glycan array binding signal (z-score),[14],-0.196
same,glycan array binding signal (z-score),[15],-0.161
same,glycan array binding signal (z-score),[16],-0.197
same,glycan array binding signal (z-score),[17],-0.193
same,glycan array binding signal (z-score),[18],-0.19
same,glycan array binding signal (z-score),[19],-0.195
same,glycan array binding signal (z-score),[20],-0.195
same,glycan array binding signal (z-score),[21],-0.174
same,glycan array binding signal (z-score),[22],-0.179
same,glycan array binding signal (z-score),[23],-0.139
same,glycan array binding signal (z-score),[24],3.39
same,glycan array binding signal (z-score),[25],8.43
same,glycan array binding signal (z-score),[26],5.44
same,glycan array binding signal (z-score),[27],7.92
same,glycan array binding signal (z-score),[28],3.85
same,glycan array binding signal (z-score),[29],6.18
same,glycan array binding signal (z-score),[30],6.72
same,glycan array binding signal (z-score),[31],7.63
same,glycan array binding signal (z-score),[32],5.95
same,glycan array binding signal (z-score),[33],3.55
same,glycan array binding signal (z-score),[34],7.64
same,glycan array binding signal (z-score),[35],-0.076
same,glycan array binding signal (z-score),[36],-0.191
same,glycan array binding signal (z-score),[37],-0.195
same,glycan array binding signal (z-score),[38],-0.194
same,glycan array binding signal (z-score),[39],-0.193
same,glycan array binding signal (z-score),[40],-0.142
same,glycan array binding signal (z-score),[41],-0.102
same,glycan array binding signal (z-score),[42],-0.194
same,glycan array binding signal (z-score),[43],-0.192
same,glycan array binding signal (z-score),[44],-0.194
